# Source: PubChem BioAssay
# ELG1 genotoxic: inducers of genotoxicity in HEK293T ELG1-luciferase cells; Potency, µM (top dose mostly 46 µM), without a hit: at the highest dose activity change, positive = activation, most hits filed as activators; 1.3% of 330,000 active; HEK293T ELG1-luciferase reporter, luminescence, 16 h; AID 504466; further: % of control where 0% means no effect; nearly all actives have a fitted effect of over 60% in size
#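 Luminescence read-out: rising ELG1-luciferase signal, reflecting elevated ELG1 protein under genetic stress, flags genotoxic compounds. Cells were treated for 16 hr at 37 °C before ONE-Glo detection.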
# NPC1 promoter act: NPC1 promoter activation; Huh7 NPC1 promoter luciferase reporter, 24 h; Potency, µM (top dose mostly 9.22 µM), for the others: top-dose activation, actives largely listed as activators; 2.4% of 320,000 active; further: % of control where 0% means no effect; nearly all actives have a fitted effect of over 60% in size
#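 NPC1 promoter–luciferase Huh7 cells; 24 h compound; luminescence.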
# SMN2 splice enh: SMN2 splice variant enhancement; HEK293 SMN2-luciferase splicing reporter, luminescence, 30-36 h; 2.8% of 210,000 active; Potency, µM (highest dose often 46.1 µM), inactives show at the top dose activity change, positive = activation, hits mostly activators; further: % of control where 0% means no effect; nearly all actives have a fitted effect of over 55% in size
#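 HEK293 cells carry an SMN2 minigene-luciferase reporter in which exon 7 inclusion puts luciferase in frame. Cells were seeded at 2000 cells/well, attached for 10-12 hours, then exposed to compounds for 30-36 hours at 37C before ONE-Glo luminescence.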
# KinaseGlo FLuc: counter-screen: inhibitors of Kinase-Glo firefly luciferase | Kinase-Glo luciferase, ATP luminescence, 8 min | 0.28% of 200,000 active | Q27757 | Potency, µM (highest dose often 38.3 µM), for the others: at the highest dose activity change, negative = inhibition, most hits filed as inhibitors | AID 1379; further: on the % scale 0 is the no-effect control and ±100 the full control effect; nearly all actives have a fitted effect of over 60% in size
#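 Substrate mix (final 50 mM imidazole pH 7.2, 50 mM KCl, 7 mM MgCl2, 10 uM ATP, 0.01% Tween 20, 0.05% BSA) plus pin-tool compound, then Kinase-Glo detection mix; 8 min ambient, luminescence read.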
# Rab9 prom act: activators of Rab9 promoter | Huh7 Rab9 promoter-luciferase reporter, luminescence, 24 h | Potency, µM (doses to about 9.22 µM), inactives show at the top dose activation, negative = inhibition, hits mostly activators | 2.8% of 320,000 active | AID 485297; further: % of control where 0% means no effect; nearly all actives have a fitted effect of over 60% in size
#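 Measured in stably transfected Huh7 cells bearing a Rab9 promoter–luciferase construct: 24 h compound treatment at 37 °C, followed by luminescence detection.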
# FLuc modulator: inhibits or activates purified firefly luciferase, miR-21 counter-screen; Potency, µM (doses to about 57.5 µM), without a hit: top-dose activity change, negative = inhibition, usual class: inhibitors; purified FLuc, Km substrates, luminescence inhibition; AID 588342; P08659; 6.9% of 360,000 active;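 further: plate controls were vehicle for no effect and reference inhibitor for full effect; nearly all actives have a fitted effect of over 55% in size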
# Target sequence (P08659 whole entry, looked up): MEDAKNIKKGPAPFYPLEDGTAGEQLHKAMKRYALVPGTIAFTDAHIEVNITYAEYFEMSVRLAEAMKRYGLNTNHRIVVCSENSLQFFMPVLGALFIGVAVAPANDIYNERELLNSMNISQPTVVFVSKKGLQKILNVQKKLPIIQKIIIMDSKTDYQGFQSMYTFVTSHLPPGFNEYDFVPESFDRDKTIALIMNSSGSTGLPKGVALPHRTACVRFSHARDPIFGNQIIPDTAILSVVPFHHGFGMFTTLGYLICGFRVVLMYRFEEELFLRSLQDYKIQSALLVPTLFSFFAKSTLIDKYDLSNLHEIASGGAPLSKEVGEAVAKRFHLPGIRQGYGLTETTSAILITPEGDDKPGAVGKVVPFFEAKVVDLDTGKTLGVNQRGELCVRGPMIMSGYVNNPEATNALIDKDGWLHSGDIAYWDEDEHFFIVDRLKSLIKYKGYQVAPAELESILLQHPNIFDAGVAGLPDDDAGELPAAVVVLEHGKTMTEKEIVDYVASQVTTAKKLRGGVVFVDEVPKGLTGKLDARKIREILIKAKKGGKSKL
#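 Purified P. pyralis luciferase, 10 nM final, with Km-level 10 uM D-luciferin and 10 uM ATP in 50 mM Tris acetate pH 7.5, 10 mM Mg acetate, 0.01% Tween-20, 0.05% BSA; 6-point qHTS titration about 60 µM downward; luminescence read.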
# * marks the source's active call; other numbers are inactive results; ? = inconclusive; nt = no result given; [ ] = remark or other dose. A selection: hits, their analogues and other compounds. The true share with any hit is near 7.5%. The call rests on the fitted dose curve; in most records, active means well fitted curve in the direction sought with a large enough effect; inconclusive means small, poorly fitted or top-dose-only effect, or another doubt; inactive means no such curve, though single readings can be large; an effect the other way counts as inactive or inconclusive. Potency means the concentration at half of the fitted maximal effect.
SMILES,ELG1 genotoxic,NPC1 promoter act,SMN2 splice enh,KinaseGlo FLuc,Rab9 prom act,FLuc modulator
O=C(Nc1ccccc1)Nc1ccc(Oc2cccnc2)nc1,6%,27%,nt,nt,25%,13µM*
COc1ccc(-[n+]2c(C)cc(/C=C3\Sc4ccccc4N3C)cc2C)cc1,-16%,-41%,-63%,-2%,-48%,19µM*
Cc1nc(-c2ccccc2)sc1-c1ccnn1C,?,?,13µM*,4%,2.2µM*,4.8µM*
Oc1ccc2ccccc2c1CNc1ccc(Br)cc1,3%,-3%,nt,nt,-5%,-7%
CC1CCN(C(=O)c2cc(-c3ccc(Cl)cc3)on2)CC1,nt,nt,15%,nt,nt,6µM*
C=CCn1c(SCCNC(C)=O)nc2cc(-c3ccccc3)sc2c1=O,10%,7%,nt,nt,10%,?
FC(F)(F)c1cccc(-c2ccc(-c3csnn3)o2)c1,14%,10%,-15%,11%,?,17µM*
CCOC(=O)C1CCN(C(=O)c2cc3cc(C)ccc3[nH]2)CC1,?,2.8µM*,nt,nt,3.2µM*,-15%
Cc1ccc2oc(C(=O)Nc3ccc(S(=O)(=O)N4CCCCC4C)cc3)cc(=O)c2c1 (stereo not drawn),nt,nt,1%,nt,nt,-1%
O=C(NCC1CCCO1)c1cccc2ccccc12 (stereo not drawn),-4%,1%,nt,nt,-4%,1%
Cc1cccc(/N=C/c2c(O)[nH]c3ccccc23)n1,?,?,?,-20%,3.5µM*,4.3µM*
O=C(N/N=C/c1ccco1)c1cccc(NC(=O)c2cccc(Cl)c2)c1,-2%,8%,nt,nt,18%,?
CCN(CC)c1ccc(-c2nc3cnccn3c2NC2CCCC2)cc1,-1%,15%,-18%,0%,-3%,11µM*
Clc1ccc(-c2cccs2)nn1,16%,-1%,6%,2%,28%,1%
COc1ccc(C(=O)CC2(O)C(=O)N(Cc3cccc(C(F)(F)F)c3)c3ccccc32)cc1 (stereo not drawn),nt,nt,-44%,nt,nt,0%
O=S(=O)(c1ccc(F)cc1)N1CCC2(CC1)OCCN2S(=O)(=O)c1cccs1,3%,-2%,nt,nt,-3%,0%
CC(C)(C)c1ccc(C(=O)N2CCC(C(=O)NCC3CCCO3)CC2)cc1 (stereo not drawn),8%,28%,11µM*,0%,?,?
COc1ccccc1NC(=O)C(=O)c1cn(CC(=O)N2CCCC2)c2ccccc12,13%,?,nt,nt,?,4.8µM*
CCN(CC)c1ccc(-c2nnc(SCC(=O)N(CCOC)c3c(N)n(CC(C)C)c(=O)[nH]c3=O)o2)cc1,0%,-3%,nt,nt,-1%,6.7µM*
CCOC(=O)c1c(NC(=O)c2cccs2)sc(CC)c1-c1cccs1,-1%,-3%,-19%,0%,3%,1%
C(=N\Nc1nc2ccccc2s1)/c1ccc2c(c1)OCO2,?,4µM*,1µM*,-2%,1.3µM*,0.76µM*
O=C(NNc1ncnc2ccccc12)c1cccc(Cl)c1,?,?,nt,nt,1.8µM*,2.7µM*
Cc1ccc(C)c(NC(=O)Cn2cc(S(=O)(=O)N3CCCC3)c(S(=O)(=O)N3CCCC3)c2)c1,nt,nt,nt,nt,nt,-2%
COc1ccc(-c2cc(C(=O)Nc3nc4c(C)cccc4s3)c3ccccc3n2)cc1OC,-6%,7%,-5%,-2%,5%,11µM*
O=C(N/N=C/c1ccccn1)c1ccc([N+](=O)[O-])cc1,9%,-2%,4%,-4%,5%,19µM*
SMILES,ELG1 genotoxic,NPC1 promoter act,SMN2 splice enh,KinaseGlo FLuc,Rab9 prom act,FLuc modulator
COc1cc(-c2nc(SCC(=O)Nc3ccc4c(c3)OCO4)c(-c3ccccc3)[nH]2)cc(OC)c1OC,nt,nt,?,nt,nt,8.5µM*
Cc1ccccc1Nc1oc(-c2ccccc2)nc1-c1ccccc1F,nt,nt,0%,2%,nt,nt
COC(=O)c1scc(-c2ccc(C)cc2)c1S(=O)(=O)Nc1cc(C)ccc1OC,nt,nt,nt,nt,nt,7%
O=C(O)c1ccc(-c2ccc(/C=c3/sc4nc5ccccc5n4c3=O)o2)cc1Cl,0%,5%,nt,nt,12%,19µM*
Cc1cccc(/C(N)=N/OC(=O)N2c3ccccc3Sc3ccccc32)c1,2%,-2%,-6%,5%,5%,-16%
Oc1c(C=Nc2cccc3cccnc23)sc2ccccc12,3.3µM*,-4%,-6%,10µM*,-20%,0.38µM*
C=CCNC(=S)NNC(=O)COc1ccc2cc(Br)ccc2c1,?,?,11µM*,1%,3.2µM*,-2%
Fc1ccc(CSc2ccc(-c3cccs3)nn2)cc1,?,?,5µM*,-3%,?,?
CCN(CC)c1ccc(C2Nc3cccc4cccc(c34)N2)c(O)c1,10%,?,0%,3%,?,17µM*
CCN(Cc1nc(-c2ccc(OC)cc2)oc1C)S(=O)(=O)c1ccc(Cl)cc1,nt,nt,nt,nt,nt,1%
COc1cc([N+](=O)[O-])ccc1NC(=S)NNC(=O)CCC(=O)Nc1ccccc1Cl,9.2µM*,?,nt,nt,?,?
CCOC(=O)N1CCc2c(sc3c2c(=O)n(-c2ccc(F)cc2)c(=O)n3CC(=O)c2ccccc2)C1,nt,nt,-4%,nt,nt,-1%
COc1ccc(CCNc2nc(C)c(C(C)=O)s2)cc1OC,-17%,2%,nt,nt,0%,?
CCN(CC(=O)Nc1c(F)cccc1F)C(=O)c1cn2ccccc2n1,4%,-4%,nt,nt,1%,5%
Cc1ccc(NC(=O)Cn2c(=O)c3ccccc3n3nncc23)cc1,nt,nt,7%,nt,nt,-6%
Cc1ccc(NC(=O)COC(=O)c2c(C)nn(-c3ccccc3)c2C)cc1,2%,0%,nt,nt,-6%,-2%
CC(C)c1cc(C(=O)Nc2cc(Br)ccc2O)no1,?,24%,?,-5%,?,?
CN(C)c1nc(NCc2ccccc2)nc(N/N=C/c2ccccc2F)n1,-11%,-2%,-15%,2%,0%,-6%
O=C(O)c1cc(N(Cc2ccccc2O)Cc2cc(O)ccc2O)ccc1O,nt,nt,-11%,2%[39.9 µM],nt,nt
COc1ccc(C2CC(=O)c3cc(-c4nc(-c5ccc(Cl)cc5)cs4)c(=O)[nH]c3C2)cc1 (stereo not drawn),nt,nt,-9%,nt,nt,-1%
O=C(Cn1nnc(-c2ccc(OCc3ccccc3F)cc2)n1)N1CCOCC1,?,?,13%,-1%,?,2.7µM*
COc1cccc(-c2cc(C(=O)N3CCCCCC3)no2)c1,1.5µM*,0.56µM*,3.2µM*,-8%,0.32µM*,2.1µM*
CSc1ccccc1N=Cc1nc(-c2ccccc2)oc1O,?,1%,28%,7%,-4%,9.5µM*
Cc1ccc(C(=O)NCCc2ccc(F)cc2)s1,?,1.4µM*,4.5µM*,-6%,2.8µM*,9.5µM*
